For 73 compounds, Potency results are on record in PubChem BioAssay (NCATS).

Results filed as inconclusive are left out. Where a call stands in place of a potency, no number is given. Active and inactive are the calls of the source. Calls follow the shape of the dose curve; as a rule, active = well fitted curve in the direction sought with a large enough effect; inconclusive = small, poorly fitted or top-dose-only effect, or another doubt; inactive = no such curve, though single readings can be large; an effect the other way counts as inactive or inconclusive.

For assay [1], the target named is Aldehyde dehydrogenase, mitochondrial (Homo sapiens) (UniProt P05091). Description: qHTS for Inhibitors of the Aldehyde Dehydrogenase Family (ALDH2) Primary screen (AID 2061308). Also: nearly all actives have a fitted effect of over 55% in size. A general note: Quantitative high-throughput screening tests each substance at several concentrations.
Assay [2] has as its target Retinaldehyde dehydrogenase 3 (Homo sapiens) (UniProt P47895). The assay can be described thus: qHTS for Inhibitors of the Aldehyde Dehydrogenase Family (ALDH1A3) Primary screen (AID 2061315).

Regarding `O=C1CCCC2=C1C(c1cccc(F)c1)N=C(Nc1nc3ccccc3o1)N2` (stereo unspecified), the Potency result in assay [1] and in assay [2] was “inactive” in each case.

`Cc1cc(C)nc(NC(=S)N2CCN(Cc3cccc4ccccc34)CC2)c1`: the Potency entry in assay [1] and in assay [2] was “inactive” each time.

Take `CCOC(=O)c1csc(-n2nc(-c3ccc(F)c(F)c3)c(Cc3ccc(S(N)(=O)=O)cc3)c2N)n1`: the Potency result in assay [1] and in assay [2] was “inactive” in each case.

`CC(C)(O)/C=C/C(=O)[C@](C)(O)[C@H]1[C@H](O)C[C@@]2(C)[C@@H]3CC=C4[C@@H](C[C@H](O[C@@H]5O[C@H](CO)[C@@H](O)[C@H](O)[C@H]5O)C(=O)C4(C)C)[C@]3(C)C(=O)C[C@]12C`: the Potency entry in assay [1] and in assay [2] was “inactive” each time.

Take `NC(=O)C1CCN(c2nc(-c3ccc(N)cc3)cs2)CC1`: the Potency entry in assay [1] and in assay [2] was “inactive” throughout.

As to `COc1ccc(-c2nc3ccc(OC)cc3s2)cc1`, the Potency result in assay [1] and in assay [2] was “inactive” throughout.

As for `Cc1ccc(OCCn2c(CCNCC3CCCCC3)nc3ccccc32)cc1`, the Potency entry in assay [1] and in assay [2] was “inactive” in each case.

For the compound `C/C=C/c1ccc(O[C@@H]2O[C@H](CO)[C@@H](O)[C@H](O)[C@H]2O)c(OC)c1`, the Potency result in assay [1] and in assay [2] was “inactive” each time.

On to `O=C(C[C@H]1CC[C@@H](C(=O)Nc2ccc(S(=O)(=O)Nc3nccs3)cc2)C1)c1ccccc1`, for which the Potency result in assay [1] and in assay [2] was “inactive” each time.

Regarding `Cc1cn([C@H]2C[C@H](N[S+](=O)([O-])Cc3cc(Cl)cc(Cl)c3)[C@@H](CO)O2)c(=O)[nH]c1=O`, the Potency result in assay [1] and in assay [2] was “inactive” in each case.

`O=C(O)C[C@H]1CCC(=O)[C@@H]1C/C=C\CCO`: the Potency entry in assay [1] and in assay [2] was “inactive” in each case.

In the case of `COCc1nn2c(=O)cc(N3CCNCC3)nc2s1`, the Potency entry in assay [1] and in assay [2] was “inactive” each time.

Take `O=C1CCc2cc(S(=O)(=O)Nc3cccc(B(O)O)c3)ccc2N1`: the Potency result in assay [1] and in assay [2] was “inactive” in each case.

With `CN(C)CC1CCN(C2CCN(C(=O)c3cccc(-c4cc(O)c5ncccc5c4)c3)CC2)CC1`, the Potency result in assay [1] and in assay [2] was “inactive” in each case.

With `C=C1CCC[C@]2(C)C[C@]3(O)OC(=O)C(C)=C3C[C@@H]12`, the Potency result in assay [1] and in assay [2] was “inactive” each time.

Take `CC(C)c1ccccc1-c1nc(NCc2ccc(-c3cccnc3)cc2)c2cccn2n1`: the Potency result in assay [1] and in assay [2] was “inactive” in each case.

For the compound `O=C(Nc1cc(F)cc(F)c1)Nc1nnc(-c2ccncc2)s1`, the Potency result in assay [1] and in assay [2] was “inactive” each time.

Regarding `Oc1ccc(CNc2nccc3ccccc23)c2cccnc12`, the Potency result in assay [1] and in assay [2] was “inactive” throughout.

As for `Cc1cccc(Nc2nn3c(=O)c4ccccc4nc3s2)c1`, the Potency result in assay [1] and in assay [2] was “inactive” throughout.

With `CC(=O)NC(c1ccco1)c1cc(Br)c2cccnc2c1O` (stereo unspecified), the Potency entry in assay [1] and in assay [2] was “inactive” throughout.

Regarding `CC1CC(=O)NN=C1c1ccc(NCC(C)(C)NCC(O)COc2cc(Cl)ccc2C#N)cc1` (stereo unspecified), the Potency entry in assay [1] and in assay [2] was “inactive” each time.

With `Cc1ccc(CSc2nnc(-c3cccc4ccccc34)o2)cc1`, the Potency entry in assay [1] and in assay [2] was “inactive” each time.

`O=C1Cc2cc(S(=O)(=O)N3CCN(c4cccc(C(F)(F)F)c4)CC3)ccc2N1`: the Potency entry in assay [1] and in assay [2] was “inactive” each time.

On to `O=C(OCC#CCSc1nnc(-c2cccc(F)c2)o1)c1ccc(F)cc1`, for which the Potency entry in assay [1] and in assay [2] was “inactive” each time.

For the compound `Cc1ccc(S(=O)(=O)Nc2cnccc2C(=O)Nc2nc(-c3ccccc3F)cs2)cc1`, the Potency result in assay [1] and in assay [2] was “inactive” throughout.

On to `COc1cccc(Cn2ncc3c4sc(C)cc4n(C)c3c2=O)c1`, for which the Potency result in assay [1] and in assay [2] was “inactive” throughout.

`CCOC(=O)c1ccc(NC(=O)CN2CCCCC2)cc1`: the Potency result in assay [1] and in assay [2] was “inactive” throughout.

Regarding `CN(C)c1cccc(-c2ncc(F)c(N3CCC(C(N)=O)CC3)n2)c1`, the Potency result in assay [1] and in assay [2] was “inactive” in each case.

Take `O=[N+]([O-])c1ccc([S+](=O)([O-])N2CCN([S+](=O)([O-])c3ccc4c(c3)OCCO4)CC2)c([N+](=O)[O-])c1`: the Potency result in assay [1] and in assay [2] was “inactive” each time.

As for `CCC(C)C(=O)OC1C(C)C2(O)C(C=C(CO)CC3(O)C(=O)C(C)=CC32)C2C(C)(C)C12OC(=O)C(C)C` (stereo unspecified), the Potency result in assay [1] and in assay [2] was “inactive” throughout.

As to `Cc1cc2c(s1)c1cnn(Cc3ccccc3C)c(=O)c1n2C`, the Potency result in assay [1] and in assay [2] was “inactive” throughout.

With `COc1cc(O)c(C(CC(=O)N2CCC(c3ccccc3)CC2)c2ccc3c(c2)OCO3)c(OC)c1` (stereo unspecified), the Potency result in assay [1] and in assay [2] was “inactive” each time.

Regarding `O=c1c2ccccc2nc2sc(Nc3cccc(Br)c3)nn12`, the Potency entry in assay [1] and in assay [2] was “inactive” each time.

Consider `CC(C)CCn1c(CN2CCN(C(=O)C(C)C)CC2)nc2c1c(=O)n(C)c(=O)n2C`, for which the Potency entry in assay [1] and in assay [2] was “inactive” throughout.

In the case of `O=C(OCC#CCSc1nnc(-c2c[nH]c3ccccc23)o1)c1ccc(F)cc1`, the Potency entry in assay [1] and in assay [2] was “inactive” in each case.

For `CNc1nnc(-c2cccc3ccccc23)s1`, the Potency entry in assay [1] and in assay [2] was “inactive” in each case.

In the case of `Cn1nnnc1Sc1ncnc2scc(-c3cccc(F)c3)c12`, the Potency result in assay [1] and in assay [2] was “inactive” in each case.

`CNc1oc(-c2cccc3c2OC(F)(F)O3)nc1C#N`: the Potency result in assay [1] and in assay [2] was “inactive” each time.

Regarding `CC(=O)Nc1sc2c(c1-c1cccnc1)CCNC2`, the Potency result in assay [1] and in assay [2] was “inactive” throughout.

For `O=C1CCCC2=C1C(c1ccncc1)N=C(Nc1nc3ccccc3o1)N2` (stereo unspecified), the Potency result in assay [1] and in assay [2] was “inactive” in each case.

Consider `Fc1ccc(Nc2cc(-c3ccccc3)nc(-c3ccncc3)n2)cc1F`, for which the Potency entry in assay [1] and in assay [2] was “inactive” throughout.

In the case of `Cc1ccc(NC(=O)c2cnn3c(C)cc(C)nc23)cc1`, the Potency result in assay [1] and in assay [2] was “inactive” each time.

Turning to `Nc1nc(N)c2c(OCC3CCN(Cc4ccccc4F)CC3)cccc2n1`, the Potency result in assay [1] and in assay [2] was “inactive” in each case.

As to `N#Cc1nc(Nc2cc(F)cc(F)c2)c2ncn(CCO)c2n1`, the Potency entry in assay [1] and in assay [2] was “inactive” each time.

Regarding `O=S(=O)(c1ccc2c(c1)OCCO2)N1CCN(S(=O)(=O)c2cc(F)ccc2F)CC1`, the Potency entry in assay [1] and in assay [2] was “inactive” throughout.

For the compound `Cc1ccnc(NC(=S)NCCN(C)c2cccc(C(F)(F)F)c2)c1`, the Potency result in assay [1] and in assay [2] was “inactive” throughout.

`Cc1ccccc1S(=O)(=O)N1CCc2cc(-c3nc(NC(=O)Cc4ccc5c(c4)OCO5)sc3C)ccc21`: the Potency result in assay [1] and in assay [2] was “inactive” throughout.

For the compound `NC(=O)C1CCN(c2nc(-c3ccc(OCc4ccccc4)cc3)cs2)CC1`, the Potency result in assay [1] and in assay [2] was “inactive” each time.

As for `N#Cc1cccc(Nc2ncc(-c3cccc4ccccc34)o2)c1`, the Potency entry in assay [1] and in assay [2] was “inactive” each time.

In the case of `CCCCNc1nc(C)nc2c1nc(-c1ccccc1)n2CCCCN(CC)CC`, the Potency result in assay [1] and in assay [2] was “inactive” each time.

In the case of `O=S(=O)(c1ccc(O)c2ncccc12)N1CCCCC1`, the Potency result in assay [1] and in assay [2] was “inactive” in each case.

With `O=S(=O)(Nc1cccc2ccccc12)c1ccc(NCc2ccc(Br)cc2O)cc1`, the Potency entry in assay [1] and in assay [2] was “inactive” in each case.

In the case of `O=C1c2ccccc2C(=O)N1C1CCCCC1`, the Potency entry in assay [1] and in assay [2] was “inactive” in each case.

For `CCCCNc1nc(C)nc2c1nc(-c1ccccc1)n2C(C)CCCN(CC)CC` (stereo unspecified), the Potency entry in assay [1] and in assay [2] was “inactive” throughout.

As to `CC(C)(C)c1ccc(Nc2nc(C#N)nc(NC3CCCC3)n2)cc1`, the Potency entry in assay [1] and in assay [2] was “inactive” in each case.

For the compound `C=C(C)C(=O)OC1C(OC(C)=O)/C(C=O)=C\CC/C(CO)=C/C2OC(=O)C(=C)C21` (stereo unspecified), the Potency result in assay [1] and in assay [2] was “inactive” in each case.

Consider `CN(C)[S+](=O)([O-])c1ccc(-c2ccc(=O)n(CC(=O)NCCc3ccccc3)n2)cc1`, for which the Potency entry in assay [1] and in assay [2] was “inactive” in each case.

`COc1cccc(C2=Nn3c(nnc3-c3cc(OC)ccc3OC)SC2)c1`: the Potency entry in assay [1] and in assay [2] was “inactive” in each case.

On to `Cc1ccc(C(C)c2ccc(=O)n(CC(=O)NCCc3ccccc3)n2)cc1` (stereo unspecified), for which the Potency result in assay [1] and in assay [2] was “inactive” in each case.

For the compound `O=S(=O)(NCc1ccccc1)c1ccc(O)c2ncccc12`, the Potency result in assay [1] and in assay [2] was “inactive” throughout.

As to `Cc1cnc(-c2ccccc2C(C)C)nc1NCc1ccc(C#N)cc1`, the Potency result in assay [1] and in assay [2] was “inactive” in each case.

For the compound `Cc1cccc(C)c1OCc1cccc(C2Nc3ccccc3C(=O)N2Cc2ccco2)c1` (stereo unspecified), the Potency entry in assay [1] and in assay [2] was “inactive” in each case.

As for `Cc1ccc(S(=O)(=O)Nc2ccc(C(=O)Nc3ncc(-c4ccccc4)s3)cc2)cc1`, the Potency entry in assay [1] and in assay [2] was “inactive” each time.

Regarding `Cc1cc2c(s1)c1cnn(Cc3ccc(Br)cc3)c(=O)c1n2C`, the Potency entry in assay [1] and in assay [2] was “inactive” in each case.

As to `Cc1cc2c(s1)c1cnn(Cc3cccc(F)c3F)c(=O)c1n2C`, the Potency entry in assay [1] and in assay [2] was “inactive” in each case.

As to `FC(F)(F)c1cccc(N2CCN(C(=S)Nc3ccncc3)CC2)c1`, the Potency entry in assay [1] and in assay [2] was “inactive” throughout.

On to `Cc1ccc(S(=O)(=O)n2cc(C(=O)Nc3ccc(-c4ccccc4)cc3)c3ccccc32)cc1`, for which the Potency entry in assay [1] and in assay [2] was “inactive” each time.

As for `CC(=O)Nc1sc2c(c1-c1ccc3c(c1)CCO3)CCNC2`, the Potency result in assay [1] and in assay [2] was “inactive” each time.

`CS(=O)(=O)c1ccccc1-c1csc(N2CCC(C(N)=O)CC2)n1`: the Potency result in assay [1] and in assay [2] was “inactive” each time.

On to `O=C(Cc1ccc2ccccc2c1)Nc1ccc(S(=O)(=O)Nc2nccs2)cc1`, for which the Potency entry in assay [1] and in assay [2] was “inactive” each time.

As to `Cc1ccc(OCCn2c(CCN[S+](=O)([O-])C3CCCCC3)nc3ccccc32)cc1`, the Potency entry in assay [1] and in assay [2] was “inactive” in each case.

As to `COc1cc(OC)c(C(CC(=O)N2CC(C)CC(C)C2)c2ccc3c(c2)OCO3)c(OCC#N)c1` (stereo unspecified), the Potency entry in assay [1] and in assay [2] was “inactive” each time.

As for `Cc1cc(C)n2ncc(C(=O)Nc3ccc(C(C)(C)C)cc3)c2n1`, the Potency result in assay [1] and in assay [2] was “inactive” each time.
